# Values joined by “and” are separate entries in the source; they are usually repeats but may differ in a detail not shown here. Identical values can stand only once. Active and inactive are the calls of the source. Unless noted, the rule behind the calls is not given here.
# What was measured:
# [1] = test system: Wnt5a (protein binding on small-molecule microarray); experiment: small molecules binding Wnt5a protein – biophysical, small-molecule microarray, 635/667 nm fluorescence, primary screen (AID 1142); conditions: 635 nm fluorescence, higher = more signal;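 note: fluorescence read at 667 nm with signal to noise per printed feature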
# [2] = ATP-based viability of Huh7 replicon cells – cell-based, CellTiter-Glo luminescence, basal, 48 h, cytotoxicity control for HCV replication inhibitor project, primary screen (AID 1143); conditions: higher = more signal, called active from +8 up or from −8 down;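 note: Huh7 hepatoma cells carrying a hepatitis C replication reporter with no stimulus; test concentration not given here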
# [3] = Pseudomonas biofilm growth suppression – PAO1 strain, BacTiter-Glo luminescence, LB-PBS, primary screen (AID 1144); conditions: P. aeruginosa PAO1 biofilm, 12 h, higher = more signal
# [4] = basal CRE-LacZ reporter activity in PC12 – cell-based, unstimulated, primary screen (AID 1145); conditions: no forskolin, luminescence, 4.5 h, higher = more signal, called active from +8 up or from −8 down
# [5] = forskolin-driven CRE-LacZ activity in PC12 – cell-based, CRE-LacZ reporter, forskolin-stimulated, primary screen (AID 1146); conditions: luminescence, 4.5 h, higher = more signal, called active from +8 up or from −8 down;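 note: PC12 cells with 6xCRE LacZ reporter stimulated by forskolin 10 µM; beta-galactosidase reporter signal reflecting CREB driven transcription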
# [6] = biological target: Streptavidin (Streptomyces avidinii) (UniProt P22629); experiment: compounds binding control protein streptavidin – biophysical, small-molecule microarray, 635/667 nm fluorescence, artefact control for SMM compound annotation, primary screen (AID 1147); conditions: higher = more signal;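 note: signal reflects streptavidin binding to arrayed compounds as a control protein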
# Sequence of Streptavidin (Streptomyces avidinii) (P22629 whole entry, looked up): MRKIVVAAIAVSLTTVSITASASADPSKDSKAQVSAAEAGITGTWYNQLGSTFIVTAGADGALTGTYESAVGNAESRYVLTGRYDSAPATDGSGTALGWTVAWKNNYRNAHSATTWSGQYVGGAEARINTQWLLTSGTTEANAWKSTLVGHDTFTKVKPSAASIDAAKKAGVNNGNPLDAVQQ
# [7] = probe aInhba binding on compound microarray – biochemical, small-molecule microarray, 635/667 nm fluorescence, primary screen (AID 1148); conditions: higher = more signal;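 note: score merges 667nm spot fluorescence with signal-to-noise for antibody binding to printed compounds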
# Torsin-1A (Homo sapiens) [8] = biological target: Torsin-1A (Homo sapiens) (UniProt O14656); experiment: TOR1A wild-type binding on microarray – cell lysate, small-molecule microarray, lysate, 635/667 nm, primary screen (AID 1149); conditions: COS7 hTOR1A-WT lysate, 635 nm fluorescence, higher = more signal
# Sequence of Torsin-1A (Homo sapiens) (O14656 whole entry, looked up): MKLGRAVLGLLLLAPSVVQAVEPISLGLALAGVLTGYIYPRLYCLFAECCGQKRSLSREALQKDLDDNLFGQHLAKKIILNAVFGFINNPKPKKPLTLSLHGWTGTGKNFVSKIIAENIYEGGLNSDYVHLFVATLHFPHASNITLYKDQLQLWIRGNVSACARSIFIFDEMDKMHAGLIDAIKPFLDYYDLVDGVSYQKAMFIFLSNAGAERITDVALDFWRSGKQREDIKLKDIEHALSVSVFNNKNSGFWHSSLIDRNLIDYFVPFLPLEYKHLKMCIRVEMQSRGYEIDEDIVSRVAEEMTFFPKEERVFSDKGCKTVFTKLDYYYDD
# Torsin-1A (Homo sapiens) [9] = biological target: Torsin-1A (Homo sapiens) (UniProt O14656); experiment: torsin A mutant lysate binding on microarrays – cell lysate, small-molecule microarray, COS7 lysate, 635/667 nm fluorescence, primary screen (AID 1150); conditions: COS7 hTOR1A mutant lysate, 635 nm fluorescence, higher = more signal;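 note: score pools 667 nm emission and signal to noise measuring lysate protein binding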
# [10] = test system: Sonic hedgehog protein (Shh); experiment: Sonic hedgehog microarray binding compounds – biochemical, small-molecule microarray, 635/667 nm fluorescence, primary screen (AID 1151); conditions: 635 nm fluorescence, higher = more signal;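 note: Shh protein binding to compounds spotted on small-molecule microarray slides; score combines spot fluorescence intensity with signal-to-noise across triplicate slides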
# [11] = optical density shifts of acrAB sulA E. coli – strain DRC41, OD650, 48 h, E. coli filamentation inducer project, primary screen (AID 1152); conditions: higher = more signal, called active from +8 up or from −8 down;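 note: E. coli MC1000 strain DRC41 lacking acrAB efflux pump and sulA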
# [12] = probe aLefty1 binding on compound microarray – biochemical, small-molecule microarray, 635/667 nm fluorescence, primary screen (AID 1153); conditions: higher = more signal;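 note: score merges spot fluorescence with signal-to-noise ratio from the scanned slide images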
# [13] = plasmodial surface anion channel blockers, osmotic lysis – cell-based, P. falciparum Indochina, OD700, 1 h, primary screen (AID 1154); conditions: P. falciparum Indochina infected RBC osmotic lysis, higher = more signal, called active from +8 up or from −8 down
# [14] = plasmodial surface anion channel blockers, osmotic lysis – cell-based, P. falciparum Indochina, OD700, 2 h, primary screen (AID 1155);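 note: lysis reports solute entry through the parasite surface anion channel PSAC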; conditions: P. falciparum Indochina infected erythrocytes, higher = more signal, called active from +8 up or from −8 down
# [15] = changes in parasitized red cell lysis, either direction – P. falciparum Indochina, OD700, 3 h, PSAC antagonist project, primary screen (AID 1156); conditions: P. falciparum-infected erythrocytes, osmotic lysis, higher = more signal, called active from +8 up or from −8 down
# [16] = plasmodial surface anion channel blockers, osmotic lysis – cell-based, P. falciparum Indochina, OD700, 18 h, primary screen (AID 1157); conditions: P. falciparum Indochina infected erythrocytes, osmotic lysis OD700, 18 h; higher = more signal, called active from +8 up or from −8 down
# [17] = S6 kinase pathway phospho-S6 level changes – cell-based, A549, cytoblot, luminescence, serum-stimulated, primary screen (AID 1158); conditions: 5 h, higher = more signal;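 note: serum-stimulated A549 lung adenocarcinoma cells; signal is phosphorylated S6 detected by cytoblot immunostaining with HRP secondary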
# [18] = biological target: NADPH oxidase 2 (Homo sapiens) (UniProt P04839); experiment: compounds shifting NOX2 Amplex Red fluorescence – cell-based, HEK293-NOX2, PMA-stimulated, NOX inhibitor project, primary screen (AID 1159); conditions: 45 min, higher = more signal, called active from +8 up or from −8 down; note: test concentration not given here
# Sequence of NADPH oxidase 2 (Homo sapiens) (P04839 whole entry, looked up): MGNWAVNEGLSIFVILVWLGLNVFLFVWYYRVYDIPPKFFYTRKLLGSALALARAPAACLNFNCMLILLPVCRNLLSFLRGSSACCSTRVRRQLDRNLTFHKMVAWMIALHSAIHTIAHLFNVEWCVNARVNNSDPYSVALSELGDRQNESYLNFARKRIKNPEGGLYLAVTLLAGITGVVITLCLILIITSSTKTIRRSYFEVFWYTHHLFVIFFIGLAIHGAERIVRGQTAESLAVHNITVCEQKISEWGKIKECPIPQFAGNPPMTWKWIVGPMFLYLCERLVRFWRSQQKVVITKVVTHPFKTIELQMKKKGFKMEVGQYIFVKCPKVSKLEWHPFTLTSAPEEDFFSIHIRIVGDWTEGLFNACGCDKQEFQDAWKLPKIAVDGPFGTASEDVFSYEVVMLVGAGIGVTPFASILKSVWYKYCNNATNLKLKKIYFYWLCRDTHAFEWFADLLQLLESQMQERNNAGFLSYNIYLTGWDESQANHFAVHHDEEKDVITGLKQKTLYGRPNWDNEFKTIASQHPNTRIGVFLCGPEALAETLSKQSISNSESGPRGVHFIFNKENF
# [19] = biological target: NADPH oxidase 4 (Homo sapiens) (UniProt Q9NPH5); experiment: compounds shifting NOX4 Amplex Red fluorescence – cell-based, HEK293-NOX4, tetracycline-induced, NOX inhibitor project, primary screen (AID 1160); conditions: HEK293-NOX4, Amplex Red H2O2 fluorescence, 45 min; higher = more signal, called active from +8 up or from −8 down
# Sequence of NADPH oxidase 4 (Homo sapiens) (Q9NPH5 whole entry, looked up): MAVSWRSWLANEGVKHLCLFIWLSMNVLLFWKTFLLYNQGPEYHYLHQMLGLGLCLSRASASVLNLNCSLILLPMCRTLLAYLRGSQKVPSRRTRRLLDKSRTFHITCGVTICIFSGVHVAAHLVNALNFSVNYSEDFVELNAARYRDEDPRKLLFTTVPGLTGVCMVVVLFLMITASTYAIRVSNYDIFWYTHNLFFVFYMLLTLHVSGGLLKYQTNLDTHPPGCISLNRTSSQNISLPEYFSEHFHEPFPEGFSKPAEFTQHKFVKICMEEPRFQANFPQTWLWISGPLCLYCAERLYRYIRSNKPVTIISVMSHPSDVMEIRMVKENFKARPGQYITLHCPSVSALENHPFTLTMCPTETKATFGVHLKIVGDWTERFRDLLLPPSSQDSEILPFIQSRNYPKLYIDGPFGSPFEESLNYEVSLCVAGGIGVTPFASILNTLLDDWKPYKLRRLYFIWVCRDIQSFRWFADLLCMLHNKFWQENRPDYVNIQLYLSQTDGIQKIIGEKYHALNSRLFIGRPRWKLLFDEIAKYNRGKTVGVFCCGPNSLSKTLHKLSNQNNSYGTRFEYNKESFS
# [20] = biological target: NADPH oxidase 5 (Homo sapiens) (UniProt Q96PH1); experiment: compounds shifting NOX5 Amplex Red fluorescence – cell-based, HEK293-NOX5, NOX inhibitor project, primary screen (AID 1161); conditions: HEK293-NOX5, ionomycin, 45 min, higher = more signal
# Sequence of NADPH oxidase 5 (Homo sapiens) (Q96PH1 whole entry, looked up): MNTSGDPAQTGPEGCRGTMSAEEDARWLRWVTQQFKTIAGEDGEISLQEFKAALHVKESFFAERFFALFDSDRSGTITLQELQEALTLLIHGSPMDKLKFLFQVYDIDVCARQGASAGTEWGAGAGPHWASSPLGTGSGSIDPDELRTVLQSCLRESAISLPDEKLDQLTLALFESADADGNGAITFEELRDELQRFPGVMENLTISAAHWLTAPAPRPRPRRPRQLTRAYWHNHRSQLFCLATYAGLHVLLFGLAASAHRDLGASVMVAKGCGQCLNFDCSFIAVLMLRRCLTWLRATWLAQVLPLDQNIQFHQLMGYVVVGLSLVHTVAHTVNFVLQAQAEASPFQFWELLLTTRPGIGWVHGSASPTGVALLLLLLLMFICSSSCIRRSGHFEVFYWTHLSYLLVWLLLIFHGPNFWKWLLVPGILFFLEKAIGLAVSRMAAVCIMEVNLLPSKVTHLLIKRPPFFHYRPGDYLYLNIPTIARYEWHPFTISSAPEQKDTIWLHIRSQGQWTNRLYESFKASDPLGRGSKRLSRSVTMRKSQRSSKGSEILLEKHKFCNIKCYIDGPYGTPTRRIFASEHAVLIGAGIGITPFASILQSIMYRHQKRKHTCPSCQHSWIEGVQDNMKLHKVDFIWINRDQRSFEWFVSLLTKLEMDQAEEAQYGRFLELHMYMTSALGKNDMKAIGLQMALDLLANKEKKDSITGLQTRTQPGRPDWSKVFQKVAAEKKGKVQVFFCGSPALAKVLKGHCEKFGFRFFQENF
Compound,composite z-score [1],z-score [2],z-score [3],z-score [4],z-score [5],composite z-score [6],composite z-score [7],composite z-score (Torsin-1A (Homo sapiens) [8]),composite z-score (Torsin-1A (Homo sapiens) [9]),composite z-score [10],z-score [11],composite z-score [12],z-score [13],z-score [14],z-score [15],z-score [16],z-score [17],z-score [18],z-score [19],z-score [20]
C=CCN(C(=O)C1N(C(C)(C)CO)C(=O)C2C(C(=O)O)C3C=CC21O3)c1ccc(OC)cc1 (stereo not given),-0.737 and -0.572,-0.265 (inactive) and -0.156 (inactive),1.42 (inactive),-0.761 (inactive) and -0.501 (inactive),-1.27 (inactive) and -0.62 (inactive),-1.73 and -1.67,-0.227 and -0.38,-2.67 and -1.85,-1.25 and -2.3,-0.639 and -2.16,2.14 (inactive) and 0.776 (inactive),-0.0544 and -0.333,2.3 (inactive) and -0.0606 (inactive),-0.613 (inactive) and -0.0765 (inactive),-1.82 (inactive) and 0.228 (inactive),-0.646 (inactive) and -0.183 (inactive),0.228 and -0.0837,0.833 (inactive) and -0.0915 (inactive),-2.16 (inactive) and -2.56 (inactive),0.782 and -1.03
CC(C)=NOCc1ccc(-c2cn([C@@H]3COC[C@H]3O)nn2)cc1,0.184,0.164 (inactive),1.08 (inactive),1.47 (inactive),0.607 (inactive),0.562,-0.128,0.538,0.162,0.169,0.164 (inactive),-0.245,11.2 (active),0.536 (inactive),-0.725 (inactive),0.296 (inactive),-0.119,0.606 (inactive),0.0519 (inactive),-0.388
C=CCN(C(=O)C1N(C(C)(C)CO)C(=O)C2C(C(=O)O)C3C=CC21O3)C(C)(C)C (stereo not given),-1.52 and -0.697,-0.037 (inactive) and -0.67 (inactive),1.58 (inactive) and 1.05 (inactive),0.471 (inactive) and 0.996 (inactive),0.0027 (inactive) and -0.21 (inactive),-1.86 and -1.52,-0.271 and -0.302,-3.46 and 0.256,-2.89 and 0.829,-2.51 and -1.85,-0.497 (inactive) and 0.156 (inactive),0.0026 and -0.316,-0.455 (inactive) and -0.501 (inactive),0.222 (inactive) and 0.135 (inactive),-0.67 (inactive) and -0.452 (inactive),0.11 (inactive) and -0.11 (inactive),-0.356 and -0.316,0.849 (inactive) and 0.0709 (inactive),-1.48 (inactive) and -2.38 (inactive),0.103 and -0.476
C=CCN(CCCC)C(=O)C(c1cccs1)N(C(=O)/C=C\C(=O)O)c1c(Cl)cccc1CO (stereo not given),-1.57 and -1.27,0.665 (inactive) and 0.504 (inactive),-0.428 (inactive) and 0.0609 (inactive),-0.761 (inactive) and 0.329 (inactive),0.325 (inactive) and -0.167 (inactive),-1.55 and -0.309,-0.38 and -0.186,-4.75 and -2.7,-3.62 and -2.89,-1.48 and -1.63,0.518 (inactive) and 0.0558 (inactive),-0.148 and -0.0099,0.111 (inactive) and 0.897 (inactive),-0.0165 (inactive) and -0.14 (inactive),-0.38 (inactive) and 0.0904 (inactive),0.113 (inactive) and 0.283 (inactive),1.21 and 0.596,0.148 (inactive) and 0.256 (inactive),-0.319 (inactive) and -0.507 (inactive),0.16 and 0.227
CCOC(=O)[C@H](Cc1ccccc1)NC(=O)CCC1CC(OC(=O)NCc2cccc3ccccc23)CC2(CCCC(COC(=O)NCCCN3CCCC3=O)O2)O1 (stereo not given in full),0.0828,-0.486 (inactive),-1.02 (inactive),-0.072 (inactive),0.309 (inactive),0.609,-0.154,0.0655,0.327,0.63,-0.0133 (inactive),0.0371,-0.532 (inactive),-0.874 (inactive),-2.17 (inactive),-0.685 (inactive),-0.46,1.09 (inactive),0.487 (inactive),-0.609
COC(=O)C1=C(C)N(Cc2ccccc2)[C@]23O[C@](C(=O)OC)(C(=O)N2[C@@H]1c1ccccc1)[C@H]1C(=O)N(c2ccccc2)C(=O)[C@H]13,0.115 and 0.0304,-0.123 (inactive) and -0.532 (inactive),-1.18 (inactive),-0.165 (inactive) and 0.472 (inactive),-1.65 (inactive) and -0.623 (inactive),0.32 and 0.436,0.201 and -0.0552,0.718 and 0.667,0.476 and 0.211,0.833 and 1.14,-0.371 (inactive) and 0.644 (inactive),-0.139 and -0.0046,0.729 (inactive) and 0.997 (inactive),0.626 (inactive) and -1.04 (inactive),1.17 (inactive) and 2.21 (inactive),-0.0207 (inactive) and -1.23 (inactive),-0.103 and 0.506,0.983 (inactive) and 0.108 (inactive),0.632 (inactive) and 1.27 (inactive),1.07 and 0.999

# — PubChem BioAssay
